# Test results: PubChem BioAssay AID2227 (Johns Hopkins Ion Channel Center, 2009)
# About 1,300 (0.42%) of roughly 310,000 compounds were called active.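 Rule for the calls: active = B-score of calcium response area above 5 SD of library B-scores, with initial fluorescence ratio within 5 SD of library; inactive = the rest.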 What follows is part of a selection rich in actives, with near analogues and random picks from the rest.
# Target: Short transient receptor potential channel 4 (Mus musculus) (UniProt Q9QUQ5)
# Assay: TRPC4 channel potentiators under submaximal DAMGO – cell-based, mouse TRPC4beta, HEK293 mu-opioid, Fluo-4 calcium, primary screen (AID 2227);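 for B-score: B-score of integrated fluorescence ratio over time as area under calcium response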
# Conditions: DAMGO EC20, Fluo-4 Ca2+ flux, at 10 µM; hits give high values
# Chain of Short transient receptor potential channel 4 (Mus musculus) (Q9QUQ5 whole entry, looked up): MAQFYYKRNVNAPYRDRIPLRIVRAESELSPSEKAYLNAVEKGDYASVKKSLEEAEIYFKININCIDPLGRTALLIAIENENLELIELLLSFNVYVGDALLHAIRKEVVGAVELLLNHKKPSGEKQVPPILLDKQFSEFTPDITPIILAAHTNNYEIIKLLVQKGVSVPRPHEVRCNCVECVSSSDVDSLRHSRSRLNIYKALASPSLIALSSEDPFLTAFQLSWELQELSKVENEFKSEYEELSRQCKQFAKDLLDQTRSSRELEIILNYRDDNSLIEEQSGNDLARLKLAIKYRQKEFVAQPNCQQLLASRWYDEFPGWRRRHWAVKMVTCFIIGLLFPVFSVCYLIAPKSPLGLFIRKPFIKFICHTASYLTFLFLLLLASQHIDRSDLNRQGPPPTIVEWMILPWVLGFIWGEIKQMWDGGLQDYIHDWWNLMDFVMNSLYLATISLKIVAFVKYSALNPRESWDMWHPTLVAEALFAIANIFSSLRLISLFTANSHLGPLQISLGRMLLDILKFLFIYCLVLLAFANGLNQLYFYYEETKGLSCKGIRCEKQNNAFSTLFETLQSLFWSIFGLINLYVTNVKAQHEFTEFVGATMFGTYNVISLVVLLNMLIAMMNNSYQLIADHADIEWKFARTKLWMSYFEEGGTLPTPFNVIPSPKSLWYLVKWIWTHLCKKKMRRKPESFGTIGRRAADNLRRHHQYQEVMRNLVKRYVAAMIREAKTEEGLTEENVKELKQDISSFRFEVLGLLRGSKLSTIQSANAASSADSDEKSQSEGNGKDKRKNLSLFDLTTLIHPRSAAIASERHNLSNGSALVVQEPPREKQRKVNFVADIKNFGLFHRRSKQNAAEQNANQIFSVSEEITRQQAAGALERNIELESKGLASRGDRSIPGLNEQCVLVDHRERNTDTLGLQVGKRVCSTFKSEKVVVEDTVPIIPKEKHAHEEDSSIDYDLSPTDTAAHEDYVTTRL
row,Compound,B-score
1,CC(=O)N1c2ccc(S(=O)(=O)N3CCC(C(=O)N4CCN(c5ccccc5)CC4)CC3)cc2CC1C (stereo not drawn),inactive
2,COC(C[C@H](O)CC(=O)COCc1ccccc1)OC,inactive
3,Cc1cccc(N2C(=O)SC(SC(=Nc3ccccc3)Nc3ccccc3)C2=O)c1 (stereo not drawn),inactive
4,CCN1CCN(c2c(Cl)cccc2NC(=O)c2ccc(Br)o2)CC1,11 (active)
5,COc1ccccc1CNC(=O)C1CCN(S(=O)(=O)c2ccc3c(c2)CC(C)N3C(=O)C2CC2)CC1 (stereo not drawn),inactive
6,O=C(NCc1cccc(C(F)(F)F)c1)c1cccc(S(=O)(=O)N2CCN(Cc3ccccc3)CC2)c1,inactive
7,Cc1[nH]n(-c2ccccc2)c(=O)c1N=Nc1ccccc1C(=O)N1CCCCC1,inactive
8,O=C(/C=C/c1ccc(Cl)c([N+](=O)[O-])c1)c1cccnc1,inactive
9,COc1cccc(/C=C/C(=O)OCC(=O)N2CCCc3ccccc32)c1,inactive
10,Cc1cccn2c(=O)c(C=O)c(Nc3ccc(S(N)(=O)=O)cc3)nc12,inactive
11,Cc1sc2nc(SCCO)n(-c3ccccc3)c(=O)c2c1C,inactive
12,O=C(Nc1cccc(Cl)c1N1CCOCC1)c1ccc2c(c1)OCCO2,inactive
13,C=CCc1cccc2cc(C(=O)OCC)c(=O)oc12,inactive
14,Cc1cccn2c(=O)c(/C=C(\C#N)S(=O)(=O)c3ccc(Cl)cc3)c(N3CCC(C(N)=O)CC3)nc12,inactive
15,O=C(NCCc1ccccc1)C1CC1,inactive
16,O=C(Nc1nnc(SCc2ccccc2Cl)s1)c1cccc([N+](=O)[O-])c1,12 (active)
17,CCN(CCn1cccn1)Cc1cn[nH]c1-c1ccc(OC)cc1F,inactive
18,O=S(=O)(c1ccc(F)cc1)N1CCN(Cc2ccccc2C(F)(F)F)CC1,11 (active)
19,CC(OC(=O)CCCc1c[nH]c2ccccc12)C(=O)Nc1ccc(S(N)(=O)=O)cc1 (stereo not drawn),inactive
20,CCCCN(CC)C(=O)C1CCCN(S(=O)(=O)c2cccc3nsnc23)C1 (stereo not drawn),inactive
21,CCN1/C(=C\c2ccc3ccccc3[n+]2CC)Sc2cc(C)ccc21,13 (active)
22,O=c1c(-c2ccccc2Cl)c[nH]n1-c1ccccc1,inactive
23,NC(N)=N/N=C/c1ccc(Cl)c([N+](=O)[O-])c1,16 (active)
24,N#Cc1cc([N+](=O)[O-])ccc1NCC1CCCO1 (stereo not drawn),inactive
25,O=C(c1ccc(Cl)s1)N(Cc1nnc(-c2ccccc2Cl)o1)C1CC1,inactive
26,Cc1ccc(CN2CCN(/N=C/c3ccco3)CC2)c(C)c1,inactive
27,CCOC(=O)c1ccc(-c2ccc(C(=O)Nc3cccnc3)o2)cc1,inactive
28,Cc1cccc(CN2CCC(CNC(=O)Nc3ccc(F)c(Cl)c3)CC2)c1,inactive
